PfM18AAP inh = PfM18AAP inhibitors, malaria aminopeptidase, primary screen, biochemical, QFRET, recombinant enzyme; M18 aspartyl aminopeptidase (Plasmodium falciparum 3D7); 290,000 compounds, 1.2% hits; inhibition, % at 7.35 µM; H-Glu-NHMec fluorogenic cleavage;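 active means inhibition above the campaign mean inhibition over all tested compounds plus 3 SD, cut at about 28% in these data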;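 further: 0% = plate median of test compound wells and 100% = 2 mM ZnCl2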
A3G deaminase = APOBEC3G DNA deaminase inhibitors, primary screen, biochemical, fluorescence, single-stranded DNA substrate, uHTS. DNA dC->dU-editing enzyme APOBEC-3G (Homo sapiens), Q9HC16. recombinant A3G, ssDNA deamination FAM/TAMRA fluorescence. inhibition, % at 20 µM. 330,000 compounds, 0.28% hits. AID 493012, 2011;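 active means inhibition of at least 40% at 20 µM, with no more than 30% in the related APOBEC3A deaminase screen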;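 further: plate controls were DMSO wells with A3G for no effect and wells lacking A3G enzyme for full effect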
Target sequence (Q9HC16 whole entry, looked up): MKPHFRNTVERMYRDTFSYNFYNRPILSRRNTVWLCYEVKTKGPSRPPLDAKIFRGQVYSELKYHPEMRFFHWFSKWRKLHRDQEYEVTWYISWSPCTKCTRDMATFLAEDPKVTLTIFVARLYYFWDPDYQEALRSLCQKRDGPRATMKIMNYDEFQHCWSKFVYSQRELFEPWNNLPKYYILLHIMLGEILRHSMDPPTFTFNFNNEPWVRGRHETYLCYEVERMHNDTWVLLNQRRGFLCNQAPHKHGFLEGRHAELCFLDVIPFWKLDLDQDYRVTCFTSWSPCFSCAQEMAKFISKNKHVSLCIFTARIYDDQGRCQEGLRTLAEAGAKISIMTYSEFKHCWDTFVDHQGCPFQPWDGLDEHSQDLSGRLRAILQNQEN
CendR NRP1 mod = modulators of CendR peptide binding to NRP-1, primary screen, biochemical, fluorescence polarization, uHTS; Neuropilin-1 (Homo sapiens), O14786; FAM-RPARPAR peptide binding to NRP-1; inhibition, % at 25 µM; 360,000 compounds, 0.85% hits; AID 602438, 2012;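 active means inhibition or corrected inhibition above about 18%, plus a signal ratio from 0.5 to 1.5, limit read from the data, passing the limit was not always enough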
A3A deaminase = APOBEC3A ssDNA deaminase inhibitors, primary screen, selectivity assay for APOBEC3G inhibitor project, biochemical, FAM/TAMRA oligo cleavage fluorescence; recombinant A3A, FAM/TAMRA ssDNA deamination fluorescence; inhibition, % at 20 µM; 330,000 compounds, 0.41% hits; AID 493011, 2011;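 active means at least 40% inhibition at 20 µM here, with at most 30% in a related deaminase screen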;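 further: plate controls were A3A with DMSO for no effect and wells lacking A3A enzyme for full effect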
Target sequence (P31941 whole entry, looked up): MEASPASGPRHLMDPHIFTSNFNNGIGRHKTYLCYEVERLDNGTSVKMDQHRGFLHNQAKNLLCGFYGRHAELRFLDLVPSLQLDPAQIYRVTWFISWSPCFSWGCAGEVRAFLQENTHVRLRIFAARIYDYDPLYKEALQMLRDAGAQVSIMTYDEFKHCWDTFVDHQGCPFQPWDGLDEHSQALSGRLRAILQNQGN
ALR H2O2 inh = inhibitors of human ALR sulfhydryl oxidase, primary screen, biochemical, H2O2 detection, HRP-luminol luminescence, single point. FAD-linked sulfhydryl oxidase ALR (Homo sapiens), P55789. purified ALR, DTT oxidation. inhibition, % (concentration not given with the values). 290,000 compounds, 3.8% hits. AID 485317, 2010;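 active means mean replicate inhibition above about 79%, with every replicate also reaching it, limit read from the data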
Yeast superoxide = reduction of superoxide in aged yeast, primary screen, HTS; S. cerevisiae aged cells, superoxide DHE fluorescence; hits give low values; superoxide response (% of plate mean), % at 10 µM; 330,000 compounds, 0.18% hits;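 active means superoxide response under a set limit, about three screen SD below normal, cut at about 65% in these data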;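 further: yeast aged for seven days with compound at 30 °C before DHE staining; 100% = average MFI of all compound-treated wells on the plate with controls excluded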
Starred values were filed as active, the others as inactive; x = not tested or not shown. Most compounds without a hit are left out; they make up all but 5.2% or so of the library.

SMILES	PfM18AAP inh	A3G deaminase	CendR NRP1 mod	A3A deaminase	ALR H2O2 inh	Yeast superoxide
COc1ccc(/C=N/N=C2/NC(=O)C(c3ccccc3)S2)c(OC)c1 (stereo not given)	6	-2	7	4	-10	97
COc1cc([N+](=O)[O-])ccc1NC(=O)NCc1ccccn1	0	2	6	3	-6	91
Cc1ccccc1OCC(=O)N(Cc1cccs1)C1CCS(=O)(=O)C1 (stereo not given)	6	-4	-3	1	97*	91
CCC1CCCCN1S(=O)(=O)c1ccc(NC(=O)c2ccncc2)cc1 (stereo not given)	2	-5	-12	-3	-18	117
COc1ccc(-c2ccnc3nc(/N=C/N(C)C)nn23)cc1	3	-7	x	-3	2	101
Oc1ccc(N=Nc2ccccc2-c2nn[nH]n2)c(O)c1	34*	-5	10	12	x	98
O=C(NCC(=O)N(Cc1cccs1)C(C(=O)NC1CCCCC1)c1ccco1)c1ccco1 (stereo not given)	3	-6	-2	-6	-2	90
COc1ccc(S(=O)(=O)N/N=C(/C)c2ccncc2)cc1	7	4	-1	3	-3	100
Cc1ccc(NC=C(S(=O)(=O)c2ccccc2)S(=O)(=O)c2ccccc2)cc1	26	-6	29*	3	-8	100
COc1ccc(-n2c(O)c(C=NC3CC3)c(=O)[nH]c2=O)cc1	3	-5	6	-3	-5	89
COc1ccccc1NC(=S)NNC(=O)c1cc(C)n(C)n1	12	0	3	1	77*	107
Cc1ccc(S(=O)(=O)NCc2ccncc2)cc1C	-5	-7	22*	-5	0	98
CC(C)c1ccc(OCC(=O)NC(=S)Nc2ccc3c4c(cccc24)CC3)cc1	-5	-3	-25	-4	-15	88
COc1ccc(NC(=O)c2ccc(N3CCOCC3)nc2)cc1	-3	-7	18	-5	-3	105
CCOc1ccc(S(=O)(=O)N2CCOCC2)cc1NC(=O)CN1C(=O)NC(C)(c2ccc(C)cc2)C1=O (stereo not given)	x	-4	-2	-3	x	x
CN(C)c1ccc(NC(=O)c2ccc(N3CCOCC3)nc2)cc1	2	-1	-12	2	100*	70
CCOc1cc(C2C(C#N)=C(N)SC(N)=C2C#N)ccc1OCCN1CCOCC1	10	-6	-40	-4	99*	86
Cc1ccc(/C=C/C(=O)c2ccccc2)cc1	-3	-7	-7	-1	97*	99
COc1ccc(CC(=O)N2CCN(c3ccc(F)cc3)CC2)cc1	4	4	-22	-6	36	101
N#C/C(=C/c1cccnc1)c1ccccc1	-3	-4	6	-6	-5	100
CN(C)c1ccccc1C(=O)N1CCCC(Nc2ccc(F)cc2)C1 (stereo not given)	-4	6	-5	-1	99*	97
COc1c2c(c(OC)c3c1c(=O)c1ccccc1n3C)OCO2	x	x	1	x	x	x
Cc1ccc(NC2CCCN(C(=O)CCn3nccc3C)C2)cc1C (stereo not given)	9	17	3	-2	99*	105
COC(=O)CC1C(=O)NCCN1C(=O)CSc1nc2ccccc2s1 (stereo not given)	15	-7	6	-3	99*	81
Fc1ccc(-c2nnsc2Sc2ccccn2)cc1	0	-9	-5	-4	3	75
SMILES	PfM18AAP inh	A3G deaminase	CendR NRP1 mod	A3A deaminase	ALR H2O2 inh	Yeast superoxide
O=S(=O)(/N=C(/Nc1ccc(Cl)c(S(=O)(=O)N2CCOCC2)c1)c1ccc(F)cc1)c1ccccc1	5	2	-6	2	-6	107
O=C(Nc1ccccc1)C1=C[C@H](c2csc3ccccc23)C[C@H](OCCCCO)O1	2	-5	-7	-1	x	117
CCCN=C1N/C(=C\c2ccco2)C(=O)N1c1ccccc1	14	0	43*	-16	26	105
CCOC(=O)c1c(N)sc2c(OC)c(Br)ccc12	-29	2	4	3	99*	86
COC(=O)CC1C(=O)NCCN1C(=S)Nc1cccc(C)c1 (stereo not given)	1	-1	-9	1	-9	108
COc1ccc(-c2ccc(CCC(=O)O)n2-c2ccccc2OC)cc1	23	-2	8	1	99*	109
COc1ccc(C)cc1NCc1ccc([N+](=O)[O-])cc1	-6	-4	-2	-2	99*	108
O=c1oc(Nc2ccccc2F)nc2ccccc12	-6	-3	37*	-3	2	103
CN(CC(=O)Nc1ccc(F)cc1)S(=O)(=O)c1ccc2c(c1)c(=O)n(C)c(=O)n2C	-12	-1	-7	-2	-3	77
O=C(N/N=C/c1cccc(C(F)(F)F)c1)c1ccc(O)cc1	-6	1	-4	3	-6	63*
COc1cccc(N2[C@@H](CC(C)=O)c3ccc(/C=C/C(C)=O)cc3S2(=O)=O)c1	x	0	22*	1	x	98
Cc1cc(O)cc(O)c1C(=O)Cc1ccccc1	-9	-4	6	2	33	99
COc1ccc(Cc2n[nH]c(=S)n(N)c2=O)cc1	26	-18	-1	-2	1	96
COC(=O)[C@@H]1C[C@@]2(O)[C@H](O)[C@H](O)[C@H](O)C[C@H]2N1C/C=C/c1ccccc1	x	4	12	-1	-1	89
COCCCNC(=O)CSc1nc2c(sc(=S)n2-c2cc(Cl)ccc2OC)c(=O)[nH]1	-5	-9	-4	-4	-18	98
COc1ccc(N2CCN(C(=O)CNC(=O)Cc3ccccc3)CC2)cc1	5	-5	-4	-3	79*	110
CC(C)n1cc(/C=C2\NC(=O)N(c3cccc(Cl)c3)C2=O)c2ccccc21	-3	1	-45	7	x	109
O=C(N/N=C/c1ccc(O)c(O)c1)C1CC1	x	-5	2	3	99*	89
Cc1ccc2nc(SCC(=O)N/N=C/c3ccc(C(=O)O)cc3)cc(C)c2c1	7	-8	-15	-5	98*	104
CC(C)NC(=O)Nc1cccs1	3	-5	-11	-5	97*	108
O=C(O)c1cccc(Nc2c([N+](=O)[O-])c(=O)oc3ccccc23)c1	-5	0	-12	1	1	64*
COc1cc2c(cc1OC)C(C)=NCC2	2	-3	-2	-3	-6	103
Cc1[nH]c2ccccc2c1-c1csc(NC(=O)CSCCO)n1	4	3	11	-8	99*	92
O=C1c2ccccc2NC(c2ccc(O)cc2)N1/N=C/c1ccc(O)cc1 (stereo not given)	-6	-7	-7	-4	99*	110
